Measured values as given in PubChem BioAssay (NCI).
The panel holds about 83,000 compounds, 20% with a hit somewhere; the sample as a whole holds those more often.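 Values shown are percent growth following 48 h exposure of cells in 96-well plates to a single concentration of compound; below 10 was considered active.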 A number with no mark means an inactive call. Active and inactive are the calls of the source.

Columns and labels:
Experiment in all cases: NCI-60 one-dose screen, 48 h (100 = growth as untreated, 0 = no growth, -100 = all killed)
Conditions in all cases: 10 µM unless noted
[1] = system: DU-145 prostate
[2] = system: K-562 leukemia
[3] = system: MALME-3M melanoma
[4] = system: MDA-MB-231 breast
[5] = system: RXF 393 renal
[6] = system: SF-268 CNS
[7] = system: SF-295 CNS
[8] = system: SF-539 CNS
[9] = system: UACC-257 melanoma
[10] = system: M14 melanoma

Row | Structure (SMILES) | growth [1] | growth [2] | growth [3] | growth [4] | growth [5] | growth [6] | growth [7] | growth [8] | growth [9] | growth [10]
1 | Cc1ccc2c(-n3nc(C#N)c(C#N)c3N)cc(=O)[nH]c2c1 | 94% | 76% | 78.2% | 85.5% | 100% | 94.4% | 94% | 89.8% | 87.9% | 84.9%
2 | CC1C=CC(OC(=O)C(C)(O)CCC(O)(C(=O)OC2CC(O)C(C(C)C)CC2(C)O)C(C)C)(C(C)C)CC1 (stereo not given) | -89% [4.63 µM] (active) | -61.1% [4.63 µM] (active) | -71.5% [4.63 µM] (active) | -59.7% [4.63 µM] (active) | -87.3% [4.63 µM] (active) | -43.9% [4.63 µM] (active) | -86.9% [4.63 µM] (active) | -95.5% [4.63 µM] (active) | -88% [4.63 µM] (active) | -74.8% [4.63 µM] (active)
3 | CCCCNc1cc(-c2cn[nH]c2-c2cc(C)cc(OC)c2)nc(-c2cccnc2)n1 | 93.6% | 80.1% | 100% | 69.8% | 71.9% | 98.4% | 91.5% | 81.7% | 110% | 98.7%
4 | CCOC(=O)c1c(C)nc2ccccc2c1/C=C/c1cccs1 | 95.5% | 50.3% | 112% | 82.7% | 93.8% | 89.4% | 65.6% | 93.2% | 91.8% | 93.4%
5 | CCN1CCN(c2cc(C)nc(N(CCNc3ccnc4cc(Cl)ccc34)Cc3ccc4c(c3)OCO4)n2)CC1 | 26.5% | -48.4% (active) | -65.8% (active) | -42.4% (active) | -82.5% (active) | 7.14% (active) | -63.5% (active) | -71.2% (active) | -59.9% (active) | -66.5% (active)
6 | C/C=C(/C)n1cnc2c(Nc3ccccn3)nc(Cl)nc21 | 109% | 95.6% | 106% | 107% | 105% | 99.2% | 104% | 102% | 97.6% | 101%
7 | O=C1c2ccccc2C(=O)c2c1cc1c(c2[N+](=O)[O-])OCO1 | 17.8% | 10.5% | 85% | 11.3% | -63.5% (active) | 5.31% (active) | 10.6% | 21.3% | 82.3% | 73.5%
8 | COc1ccc(N2CCN(C(=O)c3sc4nc(C)c(Br)c(C)c4c3N)CC2)cc1 | 104% | 97.3% | -12.3% (active) | 84.2% | 116% | 89.1% | 95.6% | 91.8% | 99.7% | 99.3%
9 | O=C1Nc2ccccc2/C1=C\c1c[nH]c2ccc(Br)cc12 | 89.7% | 74.2% | 89.8% | 67% | 25.4% | 62.2% | 109% | 83.1% | 80.1% | 84.5%
10 | Clc1ccccc1-c1cnn2cc(-c3ccccc3)cnc12 | 87.6% | 67.3% | 89.9% | 72.4% | 87.6% | 85.6% | 82.9% | 81.3% | 86.3% | 91.5%
11 | Cc1nn(-c2cc(NC3CCC(O)CC3)c3c(=O)[nH]c(CCC(F)(F)F)cc3c2)c2c1C(=O)CC(C)(C)C2 (stereo not given) | 27% | 18.5% | 60% | 42% | 39.1% | 72% | 48.5% | 58% | 62.7% | 32.3%
12 | CC1=C2[C@@H](CC1)[C@]1(C)O[C@@](c3ccccc3)(C[C@H]1OC(=O)CO)[C@H]2OC(=O)/C=C/c1ccccc1 | 97.8% | 70.6% | 88.6% | 91.4% | 36.2% | 33.1% | 91% | 111% | 103% | 96.8%
13 | Cc1ccc(CNc2ccc3nc(CCC(C)C)[nH]c3c2)cc1 | 101% | 79.2% | 90.9% | 86% | 96% | 91.2% | 95.1% | 94.4% | 89.7% | 96.2%
14 | C#CCO[C@H]1CC(CC#C)(CC#C)C(=O)[C@@H]2[C@H]1[C@H]1C[C@@H]3[C@@]4(C)CCC[C@@](C)(C(=O)OC)[C@@H]4CC[C@@]23C=C1C(C)C | 97.7% | 88.9% | -35.9% (active) | 89.3% | 102% | 92.9% | 101% | 85.4% | 94.3% | 95.5%
